# Assay results taken from PubChem BioAssay AID504466 (National Center for Advancing Translational Sciences (NCATS), 2011).
# Among all 330,000 compounds or so, about 4,200 (1.3%) were called active. Inconclusive results (about 6%) are left out. The sample as a whole holds a higher share of actives than the screen did. A number with no mark means an inactive call. The call rests on the fitted dose curve; in most records, active means well fitted activation curve with a large enough effect; inconclusive means small, poorly fitted or top-dose-only effect; inactive means no such curve, though single readings can be large or run the other way.
# Experiment: qHTS screen for small molecules that induce genotoxicity in human embryonic kidney (HEK293T) cells expressing luciferase-tagged ELG1; further: nearly all actives have a fitted effect of over 60% in size; on activity change, positive = activation: % of control where 0% means no effect
# Details: HEK293T ELG1-luciferase reporter, luminescence, 16 h; series mostly up to 46 µM; activity change, positive = activation: at the top concentration
# How it was run: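 Luminescence read-out: rising ELG1-luciferase signal, reflecting elevated ELG1 protein under genetic stress, flags genotoxic compounds. Cells were treated for 16 hr at 37 °C before ONE-Glo detection.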
# Potency means the concentration at half of the fitted maximal effect.
SMILES,"activity change, positive = activation [%]",Potency
CC(C)(C)OC(=O)N/N=C/c1ccc(C(=O)O)cc1,-2.14,–
Cc1ccc(N/C=C/C(=O)c2ccccc2)cc1C,–,0.92 µM (active)
CCOc1cccc(=O)c2c(C)n(CC3CCCO3)c(C)c12 (centres undefined),4.51,–
Cc1ccc(-c2nc(-c3ccncc3)no2)c(C)c1,–,20.6 µM (active)
CN(C)C(=O)CCc1ccc2c3c([nH]c2c1)[C@]1(CCc2ccccc2)[C@@H](C(=O)N2CCCCC2)C[C@H](CC(=O)NCCC2=CCCCC2)C(=O)N1CC3,-1.89,–
COc1ccc(Nc2nnc(C)c3ccccc23)cc1,16.7,–
COc1ccccc1N=Cc1c(O)c2ccccc2oc1=O,0.524,–
CC[C@@H]1CCCCc2ccccc2[C@@H](C(=O)C[C@H](O)CC(C)=O)OC1=O,0.282,–
O=C(Nc1ccccc1)Nc1ccc(C(F)(F)F)cn1,8.04,–
CC(=O)Nc1ccc(NC(=S)NC(=O)/C=C/c2ccccc2)cc1,-5.8,–
O=C(/C=C/NCc1ccc(F)cc1)c1ccccc1,11.6,–
O=c1c2c(nc3cc(-c4cccc(Cl)c4)[nH]n13)CCCC2,–,0.517 µM (active)
O=C(NCc1ccccn1)c1cc2ccccc2oc1=O,–,14.6 µM (active)
Cc1cc(C(=O)CSc2nc(N)cc(=O)[nH]2)c(C)n1-c1cccc(F)c1,9.74,–
O=C(CSc1ncnc2sccc12)NC1CCS(=O)(=O)C1 (centres undefined),1.63,–
COc1cc(NC(=O)COC(=O)c2cc(S(=O)(=O)N3CCOCC3)ccc2F)cc(OC)c1,1.61,–
CCN(C[C@H]1N[C@@](Cc2ccccc2)(C(=O)OC)[C@H]2C(=O)N(Cc3ccccc3)C(=O)[C@@H]12)C(=O)c1ccc(C)cc1,-3.2,–
Cc1cc([N+](=O)[O-])ccc1NC(=O)C1CCCO1 (centres undefined),-1.87,–
CC(C)(C)OC(=O)C1=C(CO)CS[C@@H]2[C@H](NC(=O)Cc3ccccc3)C(=O)N12,8.28,–
c1ccc2c(CCN3CCNC[C@H]3Cc3cccc4ccccc34)cccc2c1,0.671,–
CCOC(=O)c1cc2cc(C)ccc2[nH]1,–,20.6 µM (active)
Cc1nccn1CC(=O)N/N=C/c1ccc(O)c(O)c1,0.2,–
COc1cccc(C(=O)NCCSc2ccc(Br)cc2)c1,0.302,–
O=C(Nc1cccc(S(=O)(=O)N2CCOCC2)c1)C12CC3CC(CC(C3)C1)C2,-5.08,–

SMILES,"activity change, positive = activation [%]",Potency
COc1ccc(C(=O)NCc2ccccc2C)cc1S(=O)(=O)NC1CCCC1,1.93,–
O=C(COC(=O)c1ccco1)Nc1ccc(Cl)cn1,0.922,–
N#CC(Cc1cc2ccccc2n1S(=O)(=O)c1ccccc1)OCc1ccccc1 (centres undefined),-2.05,–
COc1ccc(C(=O)COC(=O)CN2C(=O)C3CC=CCC3C2=O)c(OC)c1 (centres undefined),10.6,–
COc1ccc(Nc2nc(NCc3ccco3)nc(N/N=C/c3ccccc3Cl)n2)cc1,-0.416,–
CC(=O)c1sc(N)nc1C,4.58,–
O=C(N[C@@H]1C/C=C\C[C@@H](CC(=O)N(CCO)Cc2ccccc2)C(=O)N[C@H](Cc2ccccc2)COC1=O)OCC1c2ccccc2-c2ccccc21,-0.759,–
COc1ccc(C2(c3ccc(OC)cc3)NC(=O)N(CC(=O)Nc3cc(C)on3)C2=O)cc1,-1.6,–
N#CC(=C1SC=CS1)c1nc(-c2ccccc2)cs1,–,5.8 µM (active)
O=C(Nc1cc(S(=O)(=O)N2CCCCC2)ccc1Cl)C1COc2ccccc2O1 (centres undefined),-5.67,–
Cc1ccc(S(=O)(=O)N2C[C@@H]3CCCC[C@@H]3[C@@H](C)[C@H]2c2cn(Cc3ccccc3)c3ccc(F)cc23)cc1,-5.58,–
COc1ccc(C(=O)Cc2cnn(-c3ccccc3)c2)c(O)c1,–,18.4 µM (active)
O=C(Nc1cccnc1)c1noc2c1CCCCC2,–,2.31 µM (active)
CC(OC(=O)c1ccc([N+](=O)[O-])cc1)C(=O)NCC1CCCCC1 (centres undefined),-1.47,–
COc1ccc2[nH]c3c(c2c1)CCN1C(=O)C(CC(=O)NCCc2ccccn2)C[C@H](C(=O)N2CCOCC2)[C@@]31C (some centres undefined),7.43,–
O=C(CSc1nnc2n1CCCN2)c1ccccc1,19.4,–
CCN(CC)Cc1cc(C(C)=O)ccc1O,3.57,–
Cc1ccc(C(=O)NCCNC(=O)c2cnccn2)cc1,-0.0843,–
Clc1ccc(-n2nnnc2-c2cnc(-c3ccccn3)nc2-c2cccs2)cc1,-5.46,–
C#CCOCCOCCOCCNc1nc(N2CCN(C(=O)[C@H](CO)n3cc([C@@H](N)C(C)C)nn3)CC2)nc(N2CCN(C(=O)[C@H](CCC(=O)O)n3cc([C@@H](N)[C@H](C)CC)nn3)CC2)n1,3.78,–
CC(=O)Nc1ccc(NC(=O)COC(=O)C2CCC(C(C)(C)C)CC2)cc1 (centres undefined),-0.905,–
CN(CC(=O)Nc1ccc(OC(F)F)cc1)S(=O)(=O)/C=C/c1ccccc1,-3.81,–
O=C(Cn1cnc2c(OCc3ccccc3)ncnc21)NCc1nc2ccccc2[nH]1,-2.59,–
Cc1ccc2cc(/C=N/Nc3ccc(C(=O)O)cc3)c(Cl)nc2c1,–,18.3 µM (active)

SMILES,"activity change, positive = activation [%]",Potency
Cc1ccc(C(=O)COc2cccc(NC(=O)c3ccco3)c2)cc1,3.01,–
Cc1ccc(N2CCN(/N=C/c3cccs3)CC2)cc1,13,–
CN(C)C(=O)CCc1ccc2c3c([nH]c2c1)[C@]1(C)[C@@H](C(=O)N2CCOCC2)C[C@H](CC(=O)NCCc2ccccn2)C(=O)N1CC3,9.82,–
COc1cccc(CC(=O)OCC(=O)NCc2ccc3c(c2)OCO3)c1,0.92,–
O=C(CN1C(=O)NC2(CCCCCCC2)C1=O)NCc1ccc(F)cc1,1.1,–
C=CC1=C(C(=O)O)N2C(=O)[C@@H](NC(=O)/C(=N\OCC(=O)O)c3csc(N)n3)[C@H]2SC1,0.264,–
O=c1oc2ccccc2cc1-c1cn(-c2ccccc2)c(=S)[nH]1,–,0.0461 µM (active)
Cc1sc(NC(=O)c2ccc3ncsc3c2)c(C(N)=O)c1C,–,2.31 µM (active)
Cc1ccc(OCCCC(=O)NC(C)c2ccccc2)c(C)c1 (centres undefined),0.0144,–
CC(C)(C)OC(=O)CNC(=O)c1[nH]cnc1C(=O)N[C@@H](CCCCN)C(=O)OC(C)(C)C,-1.61,–
Cc1cccc(-n2ncc(Cl)c(Cl)c2=O)c1,-13.8,–
CCC(CO)Oc1cc(NC(=O)c2cccc3ccccc23)c2ncn(C(C)C)c2c1 (centres undefined),-6.25,–
O=C(COC(=O)c1n[nH]c2ccccc12)Nc1ccccc1Br,4.1,–
CCCSc1nc2sc3c(c2c(=O)n1-c1ccc(OC)cc1)CCN(C)C3,-9.85,–
CC(C)(C)OC(=O)C[C@@H]1C/C=C\C[C@@H](CC(=O)N[C@H](CO)Cc2ccccc2)C(=O)NC[C@@H](c2ccccc2)OC1=O,-1.15,–
Cc1ccc(C(=O)NNC(=O)CSc2nnc3ccccn23)cc1,-1.99,–
O=S(=O)(Nc1ncnc2sccc12)c1cccc(F)c1,-0.435,–
O=C(COc1ccc([N+](=O)[O-])cc1Cl)Nc1ccc2[nH]c(=O)[nH]c2c1,2.56,–
Cc1ccc(NC(=O)c2ccc(Cl)nc2)cc1S(=O)(=O)N1CCOCC1,-7.05,–
O=C(COC(=O)c1cccnc1Cl)NC12CC3CC(CC(C3)C1)C2,-4.16,–
Cc1ccc(C)c(NC(=O)c2ccc(OC(=O)c3ccco3)cc2)c1,1.15,–
Cc1ccc2cc3cc(C(=O)N4CCCCCC4)oc3nc2c1,–,0.731 µM (active)
Cc1ccc2[nH]c(=O)c(COC(=O)c3ccccn3)cc2c1,-6.71,–
CCCc1cc(C(=O)N2CCCC(CO)(CCCc3ccccc3)C2)n(C)n1 (centres undefined),-3.98,–

SMILES,"activity change, positive = activation [%]",Potency
Cc1cc(C(=O)NCCc2ccc(Cl)cc2)n(-c2ccccc2)n1,-0.508,–
COc1ccc(-c2nc3cnccn3c2NC2CCCCC2)cc1-c1cccc(Cl)c1,-2.5,–
Cc1ccc(-c2cn(S(=O)(=O)c3cccc([N+](=O)[O-])c3)nc2N)cc1,-4.12,–
Cc1cc(=O)oc2cc(OCC3CC(c4ccccc4Cl)=NO3)ccc12 (centres undefined),–,7.94 µM (active)
C[C@@H](CN1CCC[C@H]1CN1C(N)=NC[C@@H]1Cc1ccccc1)N1C[C@@H](Cc2ccccc2)N(CCCC2CCCC2)C1=N,0.226,–
COc1cccc(-c2nnc(SCCOc3ccc4c(C)cc(=O)oc4c3)o2)c1,2.37,–
CCc1nc(Nc2ccc(NC(C)=O)cc2)c2oc3ccccc3c2n1,-0.226,–
CN(c1ccccc1)S(=O)(=O)c1ccc(C(=O)NCCc2ccccc2)cc1,13.5,–
Cc1ccc(CNC(=O)Cn2cnc3c(NCc4ccccc4)ncnc32)o1,0.754,–
O=C(c1cnn2ccccc12)N1CCc2ccccc21,–,4.11 µM (active)
Cc1cc(CN(C)C(=O)c2cc(COc3ccc(C)c(C)c3)on2)n[nH]1,–,2.91 µM (active)
O=C(Cn1c(=S)nc2ccccn21)N1CCc2ccccc2C1,–,20.6 µM (active)
CCCCCCSc1ccc(-c2nc3ccc(Cl)cn3c2NCc2ccccc2)cc1,-2.3,–
N#CCCN(C(=O)COC(=O)c1ccc2c(c1)OCCO2)c1ccccc1,0.0128,–
C/C(=N\NC(=O)Cc1ccc(F)cc1)c1ccc(F)cc1,-0.933,–
CC(=O)N(O)CCCCCNC(=O)CCC(=O)N(O)CCCCCNC(=O)CCC(=O)N(O)CCCCCNC(=O)CCC(=O)O,5.77,–
Cc1ccn2cc(-c3nonc3C)cc2c1,–,23.1 µM (active)
COc1ccccc1-c1nnc2n1N=C(c1ccc(OC(F)F)c(OCC3CC3)c1)CS2,7.86,–
CC(C)/C=N/NC(=O)c1cc(Br)ccc1O,-0.104,–
COc1ccc2oc(-c3cccc(NC(=O)CSc4ccc(Cl)cc4)c3)nc2c1,15.5,–
O=C(COC(=O)c1ccc(F)cc1)NCC1COc2ccccc2O1 (centres undefined),-2.33,–
CNC[C@H]1Oc2c(NC(=O)C3CCCCC3)cccc2C(=O)N([C@H](C)CO)C[C@@H]1C,-1.66,–
